Screen size: about 16,000 compounds; about 2,600 (16%) were called active. Roughly 20% stayed inconclusive and do not appear here. Calls come from the whole dose curve; as a rule, active = well fitted curve in the direction sought with a large enough effect; inconclusive = small, poorly fitted or top-dose-only effect, or effect the other way; inactive = no such curve, though single readings can be large or run the other way. Only a sample is shown.
What follows are molecules tested against Cytochrome P450 2D6 (Homo sapiens) (UniProt P10635) (assay: Cytochrome panel assay with activity outcomes). Conditions: recombinant CYP, pro-luciferin dealkylation, luminescence, p450-cyp2d6; series mostly up to 57.1 µM; activity, negative = inhibition: at the top concentration.
Cytochrome P450 2D6 (Homo sapiens), sequence (P10635 whole entry, looked up): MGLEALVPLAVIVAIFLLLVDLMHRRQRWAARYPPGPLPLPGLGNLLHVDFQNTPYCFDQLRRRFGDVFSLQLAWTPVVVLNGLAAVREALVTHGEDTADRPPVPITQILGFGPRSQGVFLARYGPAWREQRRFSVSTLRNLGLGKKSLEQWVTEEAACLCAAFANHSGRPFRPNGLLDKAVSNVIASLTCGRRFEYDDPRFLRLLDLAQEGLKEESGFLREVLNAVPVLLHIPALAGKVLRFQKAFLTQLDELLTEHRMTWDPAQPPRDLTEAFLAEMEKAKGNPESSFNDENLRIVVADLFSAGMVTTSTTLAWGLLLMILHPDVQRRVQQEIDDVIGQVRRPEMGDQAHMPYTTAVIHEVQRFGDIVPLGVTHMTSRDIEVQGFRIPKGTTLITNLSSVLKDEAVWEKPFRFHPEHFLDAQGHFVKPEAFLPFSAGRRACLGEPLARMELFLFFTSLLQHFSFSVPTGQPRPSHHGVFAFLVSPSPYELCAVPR
% is set by controls: 0 for no effect and ±100 for the full control effect.

activity, negative = inhibition, inactive:
Cc1cc(C(=O)CSc2nnc(-c3ccccc3)o2)c(C)n1CC1COc2ccccc2O1 (configuration not stated) -27.4%, COc1ccc(N2CC(C(=O)OCC(=O)c3cccc(OC)c3)CC2=O)cc1 (configuration not stated) -5.52%, Cc1cc2nnc(SCC(=O)N3CCN(c4ccccc4)CC3)n2c(N)n1 3.62%, ClC(Cl)(Cl)C(N1CCN(c2ccccc2)CC1)N1CCN(c2ccccc2)CC1 4.26% [at 11.4 µM], CCCCC1(C)OC(=O)C(=Cc2ccc(N(C)C)cc2)C(=O)O1 (configuration not stated) 0.664%, COc1cc(-c2ccc(=O)[nH]n2)ccc1OC(F)F 4.03%, NCCC(=O)O 18.6%, CCC(=O)NCCNC(=O)c1c(SC)nsc1SC -20.3%, CCOC(=O)n1ccn(C)c1=S 0.903% [at 25.6 µM], O=C(Nc1ccccc1)N1CCCC(c2nc(-c3ccc(F)cc3)no2)C1 (configuration not stated) -28.6%, C=CCNC(=O)c1onc(CSc2ccc(F)cc2)c1C(=O)O -10.6%, COc1ccc(C2(C(=O)N3CCOCC3)CCCC2)cc1 -19%, Cc1noc(C)c1-c1ccc2ncnc(NC3CCNCC3)c2c1 -0.394%, Cn1c(C(=O)N2COCC2(C)C)cc2c(=O)n3ccccc3nc21 9.88%, Cc1[nH]n(C(C)(C)C)c(=O)c1Sc1ccccc1 -13.6%, Cc1ccc(C(=O)c2c[nH]c(C(=O)NCCCN3CCOCC3)c2)cc1 1.79%, CC(C)C(C(=O)O)N1C(=O)/C(=C/C=C/c2ccco2)SC1=S (configuration not stated) 8.03%, COC(=O)C(Cc1c[nH]c2ccccc12)NC(=O)C(C)C (configuration not stated) -4.41%, COc1ccc(/C=N/NC(=O)c2ccn[nH]2)cc1COc1ccc(F)cc1 -5.88%, O=c1[nH]ncn2cccc12 1.89%, COc1cc(C(=O)NCC(c2cccnc2)N2CCN(C)CC2)cc(OC)c1OC (configuration not stated) 2.45%, O=C(O)CC[C@@H](C(=O)O)N1C(=O)[C@@H]2[C@@H]3CC[C@H](C3)[C@@H]2C1=O 13.3% [at 11.4 µM], CCN(CC)C(=O)C1CC(=O)N(c2ccc(OC)cc2)C1c1ccc(OC)cc1 (configuration not stated) 4.78%, CON(C)C(=O)c1nnc2c(n1)[nH]c1ccccc12 -2.74% [at 11.4 µM], COC(=O)Nc1nc2ccc(SC(C)C)cc2[nH]1 -3.07% [at 25.6 µM], COc1cccc(OCC(=O)NN=C2c3ccccc3-c3ccccc32)c1 -15.9%, O=P(O)(CCP(=O)(O)c1ccccc1)c1ccccc1 0.684% [at 11.4 µM], CCOC(=O)c1sc(NC(=O)CSc2nc(C)cc(C)c2C#N)c(C#N)c1C -7.84%, CCOc1ccc(C(C)=O)cc1N1C(=O)C2C3C=CC(C3=C(C)C)C2C1=O (configuration not stated) -2.5%, Cc1ccccc1NC(=S)NN1CCN(C)CC1 -0.0224%, CC(C)(C)C(=O)N1CCc2cc(-c3csc(N)n3)ccc21 -5.95%, COc1ccc(Nc2ncc3nc(-c4cccs4)c(=O)n(Cc4cccc(OC)c4)c3n2)cc1 4.4%, CSc1nc(C2CC2)cc(-c2cccs2)c1C#N -8.47%, O=C(C1CCN(S(=O)(=O)c2cccc3nsnc23)CC1)N1CCCc2ccccc21 -22.1%, CCN(c1ccc(NC(=O)COC(=O)c2ccc3ccccc3n2)cc1)C(C)C -23.3%, CCOC(=O)c1sc2nc3c(cc2c1N)COC(C(C)C)C3 (configuration not stated) -0.0841%, Cc1cc(C(C#N)c2cccc(Cl)c2)n2ncnc2n1 (configuration not stated) -12.6%, CCC(=O)N[C@@H]1CCc2cccc(OC)c2C1 4.79%, Cn1nc(-c2ccc(N3CCOCC3)c(NS(=O)(=O)c3ccc(Cl)cc3)c2)c2ccccc2c1=O -7.84%, CN1CCCC2(CCN(C(=O)c3cccn3C)CC2)C1 1.2%, CC(C)Oc1ccc2ccccc2c1C=O -4.59%, Cc1cccc(NC(=S)NC(=O)CCc2ccccc2)c1 -17.4%, c1ccc2c(N3CCOCC3)nc(-c3ccoc3)nc2c1 -8.74%, C[C@@H](CC(=O)O)[C@@H](N)C(=O)O 4.74%, Cc1ccc(C)c(-c2nn(-c3cc(N4CCN(CCO)CC4)ccc3[N+](=O)[O-])c(=O)c3ccccc23)c1 -4.67%, COc1ccc(C(=O)N/N=C2/C(=O)c3c(C)cc(C)cc3CC2(C)C)cc1 -4.67% [at 11.4 µM], COc1ccc(NC(=O)N2CC[C@@]3(CCCN(C(=O)c4cccc(F)c4)C3)C2)cc1 6.12%, Cc1cc(C)c(S(C)(=O)=O)c(Oc2ccc(F)cc2)n1 -5.79%, N/C(CC(=O)Nc1cc(C(F)(F)F)ccc1Cl)=N\O 2.47% [at 11.4 µM], CCNC(=O)NC1(C(=O)Nc2ccc3c(c2)OCCO3)CCCCC1 6.31%, COc1cccc(-c2cc(C(F)(F)F)n3ncc(S(=O)(=O)c4ccccc4)c3n2)c1 2.47%, O=C(C1CCN(S(=O)(=O)c2cccc3cccnc23)CC1)N1CCN(c2ccccn2)CC1 -15.2%, O=c1cnc2cnc(Oc3ccccc3)nc2n1Cc1ccc(F)cc1 -20.8%, O=C(O)CCCCCCCC(=O)O 2.09%, COC(=O)\C(C(C)=O)=C(/C=C/C=C/C=C/N(C)C)N(C)C -21.3%, CCNC(=O)C/C(C)=N/NC(=O)C12CC3CC(CC(C3)C1)C2 -13.3%

AC50, active:
CC(C)OC(=O)CC12CN(C)CC(CC(=O)OC(C)C)(CN(C)C1)C2=O 2.51 µM, COc1ccc(-c2noc(N(C)CC(=O)Nc3cccc(C(F)(F)F)c3)n2)cc1 35.5 µM, Cc1ccccc1CS(=O)(=O)Cc1ccc(C(=O)NCc2cccnc2)o1 10 µM, O=C(/C=C/c1cccc(Cl)c1)Nc1ccncc1 7.94 µM, O=C(c1cnc(N2CCN(c3ncccn3)CC2)c2ccccc12)N1CCN(c2ccccn2)CC1 11.2 µM, CC(C)(O)C#Cc1ccc(C(=O)NCc2cccs2)s1 22.4 µM, N#C/C(=C\c1ccc(O)c(O)c1)C(=O)NCCCc1ccccc1 31.6 µM, CCn1c(SCc2ccc(Cl)cc2Cl)nc2nc3c(cc2c1=O)CCCC3 1.26 µM, COc1ccc(O[C@H]2C=C[C@@H](c3ccccc3)O[C@H]2COC(=O)CC/C(C)=N\O[C@@H](C)CN2CCCc3nc(C)c(C)cc32)cc1 3.16 µM, O=C(CSc1n[nH]c(-c2ccccc2O)n1)N1CCCc2ccccc21 25.1 µM, C[C@H](NC[C@H](O)CP(=O)(O)Cc1ccccc1)c1ccc(Cl)c(Cl)c1 0.0501 µM, O=C(COc1ccc(Cl)cc1)N1CCN(Cc2ccc3c(c2)OCO3)CC1 0.2 µM, COc1ccc(NC(=O)NCCCN2CCCCC2C)cc1 (configuration not stated) 1.58 µM, C=CCC(C)(NCc1ccccc1)c1ccco1 (configuration not stated) 3.98 µM, O=C(Nc1ccc(Cl)cc1C(F)(F)F)c1ccc(Cl)cc1 0.282 µM, Cc1nc(NC(=O)c2ccccc2)sc1-c1csc(Nc2cccc(Cl)c2)n1 10 µM
